These results are taken from article PMC7862700, “An all-to-all approach to the identification of sequence-specific readers for epigenetic DNA modifications on cytosine”.

Holding throughout (experiment): DAPPL (digital affinity profiling via proximity ligation, sequencing); 10 mM Tris-HCl pH 7.5, 50 mM NaCl, 1 mM DTT, 4% glycerol, room temperature, 30 min; GST-TFs on glutathione beads, 16-mer random dsDNA library, 0.1% formaldehyde crosslink after washing; high values mean tight binding
Conditions in all cases: protein: recombinant; tags: N-terminal GST; dsDNA, one strand shown

The target in assay [1] is T1, FLI1 (Homo sapiens, UniProt Q01543 1-452).
T1 sequence: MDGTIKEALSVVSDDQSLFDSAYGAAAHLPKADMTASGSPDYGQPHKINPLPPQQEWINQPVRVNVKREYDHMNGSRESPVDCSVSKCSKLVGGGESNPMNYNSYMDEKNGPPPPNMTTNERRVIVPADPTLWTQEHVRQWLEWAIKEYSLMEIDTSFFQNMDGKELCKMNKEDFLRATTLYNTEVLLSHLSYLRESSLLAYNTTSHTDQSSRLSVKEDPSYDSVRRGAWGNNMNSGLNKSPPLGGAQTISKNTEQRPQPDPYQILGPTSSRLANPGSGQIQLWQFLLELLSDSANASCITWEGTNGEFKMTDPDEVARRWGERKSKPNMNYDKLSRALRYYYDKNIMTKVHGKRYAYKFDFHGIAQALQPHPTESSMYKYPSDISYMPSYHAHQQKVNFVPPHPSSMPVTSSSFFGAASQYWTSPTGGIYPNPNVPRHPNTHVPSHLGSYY
The gist of the method:
(§1)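 Beads coated with glutathione captured GST-fused human transcription factors that had been expressed in yeast, and the factors were then given DNA barcodes and pooled with a tag-only sample. The pools were incubated with 200 nmole of a random double-stranded 16-mer DNA library in Tris/NaCl/DTT/glycerol buffer for 30 min at room temperature, washed, crosslinked with 0.1% formaldehyde and proximity-ligated with BsaI/T4 ligase at 37 °C for 1 h. PCR amplification and Illumina NextSeq500 sequencing came last. Binding signal is each hexamer's read frequency for a factor divided by its frequency for the tag-only sample.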

Assay [2] concerns the target T2, ELK1 (Homo sapiens, UniProt P19419 1-428).
T2 sequence: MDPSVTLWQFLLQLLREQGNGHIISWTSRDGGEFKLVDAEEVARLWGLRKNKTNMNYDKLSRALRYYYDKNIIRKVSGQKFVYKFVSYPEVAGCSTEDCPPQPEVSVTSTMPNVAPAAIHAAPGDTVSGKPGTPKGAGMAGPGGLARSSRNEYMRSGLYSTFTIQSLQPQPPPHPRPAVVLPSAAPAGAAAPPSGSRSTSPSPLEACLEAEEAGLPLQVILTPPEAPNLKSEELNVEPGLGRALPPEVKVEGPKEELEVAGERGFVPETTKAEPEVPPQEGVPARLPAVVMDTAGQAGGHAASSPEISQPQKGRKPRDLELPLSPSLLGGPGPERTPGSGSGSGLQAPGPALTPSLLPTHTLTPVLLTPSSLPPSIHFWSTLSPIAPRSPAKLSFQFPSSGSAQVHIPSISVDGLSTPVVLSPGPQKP
The gist of the method:
as §1

In assay [3] the target is T3, ERG (Homo sapiens, UniProt P11308 1-479).
T3 sequence: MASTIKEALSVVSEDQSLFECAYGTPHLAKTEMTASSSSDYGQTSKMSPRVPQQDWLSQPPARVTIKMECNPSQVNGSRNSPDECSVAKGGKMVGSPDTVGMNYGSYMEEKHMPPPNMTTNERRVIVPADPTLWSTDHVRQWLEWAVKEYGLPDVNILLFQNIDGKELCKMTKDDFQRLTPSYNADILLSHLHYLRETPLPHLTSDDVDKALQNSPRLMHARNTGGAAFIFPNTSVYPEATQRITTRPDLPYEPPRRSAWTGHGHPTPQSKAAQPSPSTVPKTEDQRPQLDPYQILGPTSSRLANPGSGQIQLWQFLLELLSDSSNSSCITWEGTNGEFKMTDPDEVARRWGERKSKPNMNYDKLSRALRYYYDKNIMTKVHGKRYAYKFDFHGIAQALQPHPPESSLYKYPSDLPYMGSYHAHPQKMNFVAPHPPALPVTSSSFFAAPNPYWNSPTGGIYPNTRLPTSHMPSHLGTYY
The essentials:
as §1

Assay [4] deals with ELF1 (Homo sapiens, UniProt P32519 1-619). The essentials:
as §1

The target in assay [5] is T4, EHF (Homo sapiens, UniProt Q9NZC4 1-300).
T4 sequence: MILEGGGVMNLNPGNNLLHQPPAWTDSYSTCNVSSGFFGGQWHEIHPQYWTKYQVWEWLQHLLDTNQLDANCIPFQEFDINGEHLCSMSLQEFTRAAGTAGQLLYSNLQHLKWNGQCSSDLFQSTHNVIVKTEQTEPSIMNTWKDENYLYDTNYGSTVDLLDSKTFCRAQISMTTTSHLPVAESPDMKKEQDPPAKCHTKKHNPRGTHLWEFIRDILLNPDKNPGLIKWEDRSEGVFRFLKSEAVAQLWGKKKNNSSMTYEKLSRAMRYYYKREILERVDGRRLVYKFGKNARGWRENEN
The essentials:
as §1

Assay [6] addresses T5, FEV (Homo sapiens, UniProt Q99581 1-238).
T5 sequence: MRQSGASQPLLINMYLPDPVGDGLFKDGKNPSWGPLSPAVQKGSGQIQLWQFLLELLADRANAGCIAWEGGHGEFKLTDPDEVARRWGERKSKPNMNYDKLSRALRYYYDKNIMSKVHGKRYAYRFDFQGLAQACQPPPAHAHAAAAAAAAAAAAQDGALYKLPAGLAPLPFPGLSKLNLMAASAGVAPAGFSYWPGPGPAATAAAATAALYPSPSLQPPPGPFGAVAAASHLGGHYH
The essentials:
as §1

Assay [7] addresses ETV5 (Homo sapiens, UniProt P41161 1-510). The essentials: as §1
In assay [8] the target is T6, SPIC (Homo sapiens, UniProt Q8N5J4 1-248).
T6 sequence: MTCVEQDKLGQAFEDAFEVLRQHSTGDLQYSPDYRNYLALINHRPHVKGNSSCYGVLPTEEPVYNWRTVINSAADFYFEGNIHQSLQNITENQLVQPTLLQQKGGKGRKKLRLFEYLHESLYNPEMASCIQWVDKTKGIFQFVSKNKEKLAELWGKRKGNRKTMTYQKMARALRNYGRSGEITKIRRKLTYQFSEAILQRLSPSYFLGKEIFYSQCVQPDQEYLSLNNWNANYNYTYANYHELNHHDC
The essentials:
as §1

Assay [9] addresses ELF4 (Homo sapiens, UniProt Q99607 1-663). The essentials:
as §1

Assay [10] addresses T7, ELK4 (Homo sapiens, UniProt P28324-2 1-405).
T7 sequence: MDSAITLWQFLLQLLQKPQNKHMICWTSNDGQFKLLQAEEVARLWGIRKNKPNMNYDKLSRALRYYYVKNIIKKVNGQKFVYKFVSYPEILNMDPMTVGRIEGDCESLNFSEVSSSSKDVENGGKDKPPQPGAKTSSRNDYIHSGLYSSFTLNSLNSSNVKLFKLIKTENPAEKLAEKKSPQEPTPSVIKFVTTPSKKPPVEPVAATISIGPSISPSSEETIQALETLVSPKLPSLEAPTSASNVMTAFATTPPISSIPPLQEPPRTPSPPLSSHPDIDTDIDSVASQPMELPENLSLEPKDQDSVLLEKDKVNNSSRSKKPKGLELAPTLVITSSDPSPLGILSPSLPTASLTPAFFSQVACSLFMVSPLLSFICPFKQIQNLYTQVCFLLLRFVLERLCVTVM
The essentials:
as §1

In assay [11] the target is T8, ETV2 (Homo sapiens, UniProt O00321 1-342).
T8 sequence: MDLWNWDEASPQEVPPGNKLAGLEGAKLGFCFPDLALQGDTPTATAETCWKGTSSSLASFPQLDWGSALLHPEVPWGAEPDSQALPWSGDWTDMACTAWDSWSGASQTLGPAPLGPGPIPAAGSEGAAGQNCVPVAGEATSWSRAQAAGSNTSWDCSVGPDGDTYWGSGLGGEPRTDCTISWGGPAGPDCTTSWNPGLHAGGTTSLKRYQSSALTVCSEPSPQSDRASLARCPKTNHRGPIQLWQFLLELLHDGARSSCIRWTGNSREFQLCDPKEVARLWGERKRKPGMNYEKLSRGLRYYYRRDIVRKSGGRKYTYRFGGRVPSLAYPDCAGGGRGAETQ
The essentials: as §1

Assay [12] has as its target T9, ELF3 (Homo sapiens, UniProt P78545 1-371).
T9 sequence: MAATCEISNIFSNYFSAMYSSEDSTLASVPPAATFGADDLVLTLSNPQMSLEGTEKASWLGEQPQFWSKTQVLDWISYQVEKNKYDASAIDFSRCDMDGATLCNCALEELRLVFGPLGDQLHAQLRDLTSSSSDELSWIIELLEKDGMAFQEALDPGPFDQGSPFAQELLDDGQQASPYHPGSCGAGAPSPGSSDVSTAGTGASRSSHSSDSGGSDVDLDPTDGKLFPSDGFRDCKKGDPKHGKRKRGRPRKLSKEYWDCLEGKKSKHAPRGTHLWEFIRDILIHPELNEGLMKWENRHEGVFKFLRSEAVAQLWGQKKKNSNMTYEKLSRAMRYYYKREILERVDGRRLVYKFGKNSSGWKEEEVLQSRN
The essentials:
as §1

The target of assay [13] is SPI1 (Homo sapiens, UniProt P17947 1-270). The essentials: as §1
In assay [14] the target is SPIB (Homo sapiens, UniProt Q01892 1-262). The essentials:
as §1

Assay [15] concerns the target ETV1 (Homo sapiens, UniProt P50549 1-477). The essentials:
as §1

Assay [16] has as its target T10, GABPA (Homo sapiens, UniProt Q06546 1-454).
T10 sequence: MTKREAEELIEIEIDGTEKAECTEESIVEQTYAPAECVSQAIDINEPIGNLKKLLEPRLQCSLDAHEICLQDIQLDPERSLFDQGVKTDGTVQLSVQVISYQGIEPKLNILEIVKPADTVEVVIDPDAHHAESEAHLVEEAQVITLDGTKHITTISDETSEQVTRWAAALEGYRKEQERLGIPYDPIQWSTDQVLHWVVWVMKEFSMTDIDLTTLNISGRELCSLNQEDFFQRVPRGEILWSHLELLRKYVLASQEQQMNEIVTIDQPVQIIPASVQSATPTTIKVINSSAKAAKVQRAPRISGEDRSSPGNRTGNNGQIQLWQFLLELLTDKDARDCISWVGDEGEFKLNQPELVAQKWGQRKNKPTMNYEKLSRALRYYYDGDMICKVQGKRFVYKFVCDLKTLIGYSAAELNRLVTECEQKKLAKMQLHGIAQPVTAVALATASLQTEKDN
The essentials: as §1

In assay [17] the target is T11, ELK3 (Homo sapiens, UniProt P41970 1-407).
T11 sequence: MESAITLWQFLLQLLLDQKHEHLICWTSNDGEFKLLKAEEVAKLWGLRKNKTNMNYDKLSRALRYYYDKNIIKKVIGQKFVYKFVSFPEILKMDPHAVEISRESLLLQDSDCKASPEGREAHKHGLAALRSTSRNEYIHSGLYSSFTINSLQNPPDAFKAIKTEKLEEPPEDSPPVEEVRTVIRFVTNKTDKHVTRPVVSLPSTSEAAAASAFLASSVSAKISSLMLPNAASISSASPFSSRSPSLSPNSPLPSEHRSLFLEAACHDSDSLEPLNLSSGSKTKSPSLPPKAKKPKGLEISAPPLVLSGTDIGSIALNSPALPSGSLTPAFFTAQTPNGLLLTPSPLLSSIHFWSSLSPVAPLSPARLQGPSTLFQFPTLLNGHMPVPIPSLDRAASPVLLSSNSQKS
The essentials:
as §1

ELF4, sequence (Q99607 whole entry): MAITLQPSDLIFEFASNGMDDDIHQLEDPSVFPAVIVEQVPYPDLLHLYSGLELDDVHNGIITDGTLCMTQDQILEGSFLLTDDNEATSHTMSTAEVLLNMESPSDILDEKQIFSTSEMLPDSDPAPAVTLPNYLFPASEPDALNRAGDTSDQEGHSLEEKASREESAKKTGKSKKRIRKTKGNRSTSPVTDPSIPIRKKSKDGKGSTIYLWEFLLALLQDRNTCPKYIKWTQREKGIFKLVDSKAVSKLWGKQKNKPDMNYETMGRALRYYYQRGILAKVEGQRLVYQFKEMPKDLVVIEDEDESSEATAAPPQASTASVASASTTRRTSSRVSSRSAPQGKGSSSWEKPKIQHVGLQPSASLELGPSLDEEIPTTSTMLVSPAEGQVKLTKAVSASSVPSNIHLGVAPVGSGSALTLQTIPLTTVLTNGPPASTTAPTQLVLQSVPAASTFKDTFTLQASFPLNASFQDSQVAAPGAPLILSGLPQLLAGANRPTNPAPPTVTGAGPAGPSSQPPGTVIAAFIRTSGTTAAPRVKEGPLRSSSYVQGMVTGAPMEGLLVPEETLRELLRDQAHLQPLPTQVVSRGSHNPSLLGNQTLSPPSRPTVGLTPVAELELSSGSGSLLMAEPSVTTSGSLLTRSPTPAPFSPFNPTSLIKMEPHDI
ETV5, sequence (P41161 whole entry): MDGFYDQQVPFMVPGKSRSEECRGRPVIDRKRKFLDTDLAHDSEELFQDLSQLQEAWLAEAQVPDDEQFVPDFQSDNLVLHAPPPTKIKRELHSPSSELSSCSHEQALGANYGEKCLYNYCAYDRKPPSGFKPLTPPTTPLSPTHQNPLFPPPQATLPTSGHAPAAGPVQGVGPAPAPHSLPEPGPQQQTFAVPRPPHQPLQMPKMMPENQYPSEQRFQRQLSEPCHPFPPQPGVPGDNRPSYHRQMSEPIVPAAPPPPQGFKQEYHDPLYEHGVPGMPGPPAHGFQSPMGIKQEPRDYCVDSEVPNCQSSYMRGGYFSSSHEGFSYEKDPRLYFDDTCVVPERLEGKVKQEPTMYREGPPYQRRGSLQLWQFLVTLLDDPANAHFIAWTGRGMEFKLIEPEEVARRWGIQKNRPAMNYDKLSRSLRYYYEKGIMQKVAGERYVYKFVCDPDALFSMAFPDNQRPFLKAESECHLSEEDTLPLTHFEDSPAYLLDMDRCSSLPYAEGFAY
ETV1, sequence (P50549 whole entry): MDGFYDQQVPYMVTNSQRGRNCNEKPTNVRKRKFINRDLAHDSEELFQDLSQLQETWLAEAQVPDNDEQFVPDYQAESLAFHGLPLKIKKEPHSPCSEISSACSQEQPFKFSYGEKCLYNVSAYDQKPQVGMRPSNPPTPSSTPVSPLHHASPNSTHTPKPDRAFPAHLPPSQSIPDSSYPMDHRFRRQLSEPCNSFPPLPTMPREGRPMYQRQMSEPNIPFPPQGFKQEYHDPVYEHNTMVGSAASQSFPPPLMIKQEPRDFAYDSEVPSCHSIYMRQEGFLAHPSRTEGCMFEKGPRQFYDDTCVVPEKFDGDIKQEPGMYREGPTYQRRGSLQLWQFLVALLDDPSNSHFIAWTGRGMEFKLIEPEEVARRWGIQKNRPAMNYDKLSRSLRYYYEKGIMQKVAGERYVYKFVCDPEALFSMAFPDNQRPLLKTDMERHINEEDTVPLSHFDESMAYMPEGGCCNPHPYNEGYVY
SPIB, sequence (Q01892 whole entry): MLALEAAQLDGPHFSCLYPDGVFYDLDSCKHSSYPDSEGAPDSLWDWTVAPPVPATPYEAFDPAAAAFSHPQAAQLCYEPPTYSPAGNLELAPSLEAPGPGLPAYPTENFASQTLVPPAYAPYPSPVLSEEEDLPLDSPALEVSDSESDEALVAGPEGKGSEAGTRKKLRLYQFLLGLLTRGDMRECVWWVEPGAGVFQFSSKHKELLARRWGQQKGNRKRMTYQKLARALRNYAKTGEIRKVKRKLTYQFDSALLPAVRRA
ELF1, sequence (P32519 whole entry): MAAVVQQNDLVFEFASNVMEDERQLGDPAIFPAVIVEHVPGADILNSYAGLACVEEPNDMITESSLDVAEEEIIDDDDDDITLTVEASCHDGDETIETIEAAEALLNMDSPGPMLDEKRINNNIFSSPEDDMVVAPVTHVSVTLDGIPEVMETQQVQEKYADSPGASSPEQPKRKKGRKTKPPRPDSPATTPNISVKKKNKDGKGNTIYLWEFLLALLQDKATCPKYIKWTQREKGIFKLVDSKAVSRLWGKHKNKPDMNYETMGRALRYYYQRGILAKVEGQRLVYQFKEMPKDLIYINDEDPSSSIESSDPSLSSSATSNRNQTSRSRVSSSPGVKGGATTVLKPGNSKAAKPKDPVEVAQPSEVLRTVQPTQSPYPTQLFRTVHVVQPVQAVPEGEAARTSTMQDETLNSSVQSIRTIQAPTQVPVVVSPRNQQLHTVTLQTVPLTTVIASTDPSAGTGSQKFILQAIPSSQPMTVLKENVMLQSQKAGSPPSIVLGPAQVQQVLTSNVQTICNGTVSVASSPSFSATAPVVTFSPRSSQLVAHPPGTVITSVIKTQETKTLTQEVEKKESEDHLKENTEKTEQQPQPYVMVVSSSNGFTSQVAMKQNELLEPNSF

On to ACACCA, for which the binding signal in assay [1] is 1.01 fold enrichment (6-mer frequency, TF over GST control); in [2], 1.15 fold enrichment (6-mer frequency, TF over GST control); in assay [3], 1.01 fold enrichment (6-mer frequency, TF over GST control); in assay [4], 1.05 fold enrichment (6-mer frequency, TF over GST control); in assay [5], 1.04 fold enrichment (6-mer frequency, TF over GST control); in assay [6], 1.03 fold enrichment (6-mer frequency, TF over GST control). The binding signal in [7] is 1.04 fold enrichment (6-mer frequency, TF over GST control); in assay [8], 1.13 fold enrichment (6-mer frequency, TF over GST control); in assay [9], 1.02 fold enrichment (6-mer frequency, TF over GST control); in assay [10] it was 1.08 fold enrichment (6-mer frequency, TF over GST control); in assay [11], 1.05 fold enrichment (6-mer frequency, TF over GST control); in [12], 1.01 fold enrichment (6-mer frequency, TF over GST control).

In the case of ATAGGT, the binding signal was 1.08 fold enrichment (6-mer frequency, TF over GST control) in assay [1]; 1.01 fold enrichment (6-mer frequency, TF over GST control) in [2]; 1.01 fold enrichment (6-mer frequency, TF over GST control) in [3]; 1.04 fold enrichment (6-mer frequency, TF over GST control) in [5]; 1.01 fold enrichment (6-mer frequency, TF over GST control) in assay [13]; 1.04 fold enrichment (6-mer frequency, TF over GST control) in assay [14]. Further, the binding signal in [7] is 1.08 fold enrichment (6-mer frequency, TF over GST control); in assay [8], 1.01 fold enrichment (6-mer frequency, TF over GST control); in assay [9], 1.01 fold enrichment (6-mer frequency, TF over GST control); in assay [10] it was 1.02 fold enrichment (6-mer frequency, TF over GST control); in [11], 1.11 fold enrichment (6-mer frequency, TF over GST control); in assay [12], 1.11 fold enrichment (6-mer frequency, TF over GST control). Moreover, the binding signal in [15] is 1.03 fold enrichment (6-mer frequency, TF over GST control).

TAGGTC: the binding signal was 1.06 fold enrichment (6-mer frequency, TF over GST control) in assay [1]; 1.03 fold enrichment (6-mer frequency, TF over GST control) in assay [2]; 1.1 fold enrichment (6-mer frequency, TF over GST control) in assay [16]; 1.03 fold enrichment (6-mer frequency, TF over GST control) in assay [3]; 1.01 fold enrichment (6-mer frequency, TF over GST control) in assay [4]; 1.01 fold enrichment (6-mer frequency, TF over GST control) in [14]. Besides, the binding signal is 1.08 fold enrichment (6-mer frequency, TF over GST control) in assay [17]; 1.06 fold enrichment (6-mer frequency, TF over GST control) in assay [7]; 1.11 fold enrichment (6-mer frequency, TF over GST control) in [8]; 1.02 fold enrichment (6-mer frequency, TF over GST control) in [9]; 1.11 fold enrichment (6-mer frequency, TF over GST control) in assay [10]; 1.14 fold enrichment (6-mer frequency, TF over GST control) in assay [11]. The binding signal was 1.06 fold enrichment (6-mer frequency, TF over GST control) in assay [12] and 1.01 fold enrichment (6-mer frequency, TF over GST control) in assay [15].
